The source made the active and inactive calls. Calls come from the whole dose curve; as a rule, active = well fitted curve in the direction sought with a large enough effect in the repeat runs; inconclusive = weak or mixed curves; inactive = flat fitted curve, though single readings scatter.
assay: qHTS assay to test for compound auto fluorescence at 460 nm (blue) in HepG2 cells (AID 720687); conditions: autofluorescence 405/460 nm, 1 h; series mostly up to 91.3 µM; fluorescence, % of fluorescent control: at the top concentration
Summary of the method: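 Cells (2,000/well in MEM with 10% FBS) attached overnight at 37 C, then were exposed to compound or DMSO for 1 hr at 37 C, 5% CO2. Fluorescence read at Ex/Em 405/460 nm, expressed as triamterene-equivalent signal.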
% is set by controls: 0 for no effect and ±100 for the full control effect.

| Compound | fluorescence, % of fluorescent control | Potency |
| --- | --- | --- |
| CN(C)CC[C@@H](c1ccc(Br)cc1)c1ccccn1 | 0.0368% [at 46 µM] (inactive) |  |
| O=C(O)/C=C/c1cnc[nH]1 | -0.0075% (inactive) |  |
| Cc1occc1S | 0.256% (inactive) |  |
| CC(C)CCCCCCOC(=O)c1ccc(C(=O)OCCCCCCC(C)C)c(C(=O)OCCCCCCC(C)C)c1 | 0.0032% (inactive) |  |
| O=c1[nH]cnc2ccccc12 | -0.0363% [at 95.7 µM] (inactive) |  |
| CCN(CC)CCOc1ccc2c(c1)C(=O)c1cc(OCCN(CC)CC)ccc1-2 | -0.0604% [at 46 µM] (inactive) |  |
| CC(=O)OCCc1ccccc1 | -0.144% (inactive) |  |
| O=C(O)COC(=O)Cc1ccccc1Nc1c(Cl)cccc1Cl | 0.0219% [at 18.6 µM] (inactive) |  |
| CCCCCCCCCCCCC(=O)O | 0.0346% (inactive) |  |
| Oc1ccc(Cc2ccccc2)cc1 | -0.0609% (inactive) |  |
| NC1CCN(c2nc3c(cc2F)c(=O)c(C(=O)O)cn3-c2ccc(F)cc2F)C1 (stereo unspecified) | -0.198% [at 46 µM] (inactive) |  |
| CC(C)c1ccc2c(C(C)C)cc(C(C)C)c(S(=O)(=O)O)c2c1 | -0.0301% [at 95.7 µM] (inactive) |  |
| CCN1CCC[C@H]1CNC(=O)c1c(OC)ccc(Br)c1OC | -0.026% [at 46 µM] (inactive) |  |
| O=CNc1ccccc1 | -0.0386% (inactive) |  |
| Cc1cccc(Oc2ccccc2)c1 | 0.0077% (inactive) |  |
| O=C(O)[C@@H]1[C@H]2C[C@H]3c4[nH]c5ccccc5c4CCN3C[C@@H]2CC[C@@H]1O | 5.05% [at 18.6 µM] (inactive) |  |
| O=C(O)Cc1cc(I)c(Oc2ccc(O)c(I)c2)c(I)c1 |  | inactive |
| O=c1c2ccccc2nnn1CCl | 0.0167% (inactive) |  |
| O=C(NN1CCCC1)NS(=O)(=O)c1ccc(Cl)cc1 | -0.0757% [at 46 µM] (inactive) |  |
| C[C@@H](C1=C(CCN(C)C)Cc2ccccc21)c1ccccn1 | 0.202% [at 46 µM] (inactive) |  |
| CC(=O)N(O)CCCCCNC(=O)CCC(=O)N(O)CCCCCNC(=O)CCC(=O)N(O)CCCCCN | 0.041% [at 18.6 µM] (inactive) |  |

Source: PubChem BioAssay (Tox21)
